Source: PubChem BioAssay (National Center for Advancing Translational Sciences (NCATS))
Sm TGR inh = qHTS Assay for the Inhibitors of Schistosoma Mansoni Peroxiredoxins; Schistosoma mansoni thioredoxin glutathione reductase (TGR), Q962Y6; purified TGR, DTNB reduction, TNB absorbance 405 nm; Potency, µM (titrated, usually from 114 µM), without a hit: at the top dose activity change, negative = inhibition, usual class: inhibitors; actives 3% (n = 360,000); AID 485364, 2010; note: % is set by controls: 0 for no effect and ±100 for the full control effect; nearly all actives have a fitted effect of over 60% in size
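First, TGR (20 nM dispensed) and NADPH were mixed with compound. Second, a 15 min room-temperature incubation followed. Third, further NADPH and then DTNB were added to start the reaction. Finally, TNB absorbance was monitored kinetically.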
NS1 function inh = qHTS Assay for Inhibitors of Influenza NS1 Protein Function; actives 0.4% (n = 270,000); Potency, µM (doses to about 46.1 µM), inactives show top-dose activity, positive = more growth; calls by dose curve; note: actives are rising curves; nearly all actives have a fitted effect of over 50% in size
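OD600 was taken as the measure of yeast growth restored by compound in an NS1-expressing S. cerevisiae strain. Cells had been washed out of glucose medium and diluted 1:100 into galactose -URA medium, pH 6.0.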
AMA1 RON2 block = qHTS for Inhibitors of AMA1-RON; Towards Development of Antimalarial Drug Lead: Primary Screen; Plasmodium falciparum AMA1 (3D7) - RON2 peptide interaction; AlphaScreen AMA1-biotinylated RON2 peptide binding; Potency, µM (doses to about 58.2 µM), inactives show at the highest dose activity change, negative = inhibition, actives largely listed as inhibitors; actives 0.2% (n = 360,000);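 note: 0% = vehicle wells and -100% = peptide control; nearly all actives have a fitted effect of over 45% in size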
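AMA1 (3D7) with his tag at 25 nM final met compounds first, then biotinylated RON2 peptide at 25 nM; detection used donor plus acceptor beads, 10 µg/mL apiece, read by AlphaScreen after 30 min at room temperature.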
Pf growth 48h = Primary qHTS for delayed death inhibitors of the malarial parasite plastid, 48 hour incubation; P. falciparum luciferase growth in erythrocytes, 48 h; Potency, µM (titrated, usually from 28.7 µM), for the others: top-dose activity change, negative = inhibition, usual class: inhibitors; actives 5.9% (n = 310,000); note: % is set by controls: 0 for no effect and ±100 for the full control effect
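Luminescence readout; reporter = integrated firefly luciferase in P. falciparum. RBC culture at 2% hematocrit, 0.1% parasitemia final, 37 C/5% CO2; decreased signal taken as growth inhibition.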
Pf growth 96h = Primary qHTS for delayed death inhibitors of the malarial parasite plastid, 96 hour incubation; P. falciparum luciferase reporter growth, 96 h; Potency, µM (highest dose often 28.7 µM), for inactives: top-dose activity change, negative = inhibition, most hits filed as inhibitors; actives 6.9% (n = 320,000); AID 504834, 2011; note: % is set by controls: 0 for no effect and ±100 for the full control effect
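Delayed-death screen, second-generation endpoint: infected erythrocytes, 2% hematocrit, 0.05% parasitemia final; 96 hours at 37 C, 5% CO2; luciferase detection reagent; luminescence decrease equals reduced growth.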
Starred values were filed as active, the others as inactive; ? = inconclusive; nt = no result shown. Hits are enriched below; roughly 11% of the tested compounds scored in any of these assays. Unless noted, calls come from the whole dose curve; as a rule, active = well fitted curve in the direction sought with a large enough effect; inconclusive = small, poorly fitted or top-dose-only effect, or another doubt; inactive = no such curve, though single readings can be large; an effect the other way counts as inactive or inconclusive. Potency is the fitted concentration of half-maximal effect.

SMILES	Sm TGR inh	NS1 function inh	AMA1 RON2 block	Pf growth 48h	Pf growth 96h
O=C(Cn1nc(C(=O)O)c2ccccc2c1=O)Nc1cccc(S(=O)(=O)N2CCCCC2)c1	nt	nt	-2%	nt	nt
O=C(COC(=O)CCNS(=O)(=O)c1ccc(Cl)cc1)NCc1ccco1	?	1%	-5%	12%	2.1µM*
Cc1ccc(Cn2c(-c3ccccc3)nc3ccccc32)cc1	8%	nt	nt	nt	nt
CCN(CC)CCNC(=O)CS(=O)Cc1nc(-c2ccc(Cl)cc2)oc1C (centres undefined)	-1%	7%	9%	-4%	-3%
O=C(CSc1nccc(=O)[nH]1)N1N=C2/C(=C/c3ccco3)CCCC2C1c1ccco1 (centres undefined)	22µM*	nt	-22%	-19%	0%
Cc1ccc(S(=O)(=O)N2CCC(=O)N([C@H](COCc3ccc(C(F)(F)F)cc3)Cc3ccccc3)CC2)cc1	nt	nt	1%	nt	nt
O=c1c2cnn(-c3ccccc3)c2nc(-c2cccs2)n1-c1cccc(Cl)c1	1%	11%	1%	13µM*	?
CCSc1nnc(NC(=O)NC(CC)(C(F)(F)F)C(F)(F)F)s1	-6%	-17%	0%	12µM*	?
COc1ccc(-c2nc(NC(=O)c3ccccc3)sc2-c2ccc([N+](=O)[O-])cc2)cc1	-23%	27%	-11%	-13%	?
C/C(=N\OCc1nc2ccccc2c(=O)n1/N=C/c1cc(C)cc([N+](=O)[O-])c1O)c1ccccc1	-35%	-38%	-1%	6.6µM*	?
O=C1CS/C(=N/N=C/c2ccco2)N1Cc1ccc(F)cc1	25µM*	1%	0%	5%	23%
CCOc1ccc(C(=O)Nc2cccc(NC(=O)c3cccs3)c2)cc1[N+](=O)[O-]	-3%	8%	-5%	-16%	12µM*
CC(=O)c1cccc(NC(=O)CSc2nc(N3CCOCC3)nc(N3CCOCC3)n2)c1	4%	-11%	-4%	0%	15%
CCSc1nnc(-c2cnn(-c3ccccc3)c2-n2cccc2)n1C	-4%	-75%	-4%	10µM*	nt
COC(=O)C1=C(c2ccccc2)c2ccccc2S(=O)(=O)N1CC(=O)Nc1cc(C)ccc1C	6%	nt	nt	nt	nt
O=C(Nc1nncs1)C1CCCC1	nt	nt	-2%	nt	nt
CCOc1cc(NS(=O)(=O)c2ccccc2)c(OCC)cc1NC(=O)c1ccco1	32µM*	5%	12%	-13%	nt
Cc1ccc(C(=O)NC(=S)Nc2ccc3c(c2)OCCO3)c(C)c1	?	-48%	-21%	49%	?
Nc1cc(C(F)(F)F)ccc1-n1cccc1	14%	7%	-4%	?	9%
Cc1oc2c(CN3CCCC(C)C3)c(O)ccc2c(=O)c1-c1ccccc1 (centres undefined)	-18%	-1%	5%	6.6µM*	8.3µM*
CC(=O)N1CCC(=NNc2ccnc3cc(Cl)ccc23)CC1	?	nt	-14%	1.9µM*	2.6µM*
Cc1ccc(OCCn2cc(Br)c(=O)[nH]c2=O)cc1	0%	8%	4%	-24%	9.3µM*
COCC(=O)N(C)C[C@H]1Oc2ncc(C#C[C@H](C)O)cc2C(=O)N([C@@H](C)CO)C[C@H]1C	nt	nt	-4%	nt	nt
CN(Cc1ccccc1)C(=C(Cl)Cl)/C(=C1/NCCN1Cc1ccc(Cl)nc1)[N+](=O)[O-]	-11%	-13%	-4%	nt	9.3µM*
COc1ccc(CN(C(=S)Nc2ccccc2)C2CC(=O)N(c3ccc(F)cc3)C2=O)cc1 (centres undefined)	4%	16%	-5%	?	?
O=S(=O)(c1ccc(Cl)cc1)N1CCN(S(=O)(=O)N2CCCCCC2)CC1	-4%	7%	-12%	14%	?
Cc1ccc(OCc2cc(C(=O)NC3CCCCC3)no2)cn1	0%	-13%	-3%	17%	13µM*
